Source: the antibiotic and cytotoxicity screens of Wong et al. (2023)
About 3,300 (8.5%) of roughly 39,000 compounds were called active. What follows is part of a selection rich in actives, with near analogues and random picks from the rest.

test system: HepG2; test: cytotoxicity call (relative viability < 0.9); conditions: 10 µM

Row | SMILES | cytotoxicity call
1 | C[C@H](CO)N1C[C@H](C)[C@@H](CN(C)C(=O)CN2CCOCC2)Oc2ncc(-c3cncnc3)cc2C1=O | inactive
2 | CCc1cccc(C)c1NC(C)=O | inactive
3 | C[C@@H]1CN([C@H](C)CO)C(=O)c2cc(NS(=O)(=O)c3ccc(Cl)cc3)ccc2O[C@@H](C)CCCCO[C@H]1CN(C)C(=O)Nc1ccc(C(F)(F)F)cc1 | active
4 | Cc1sc(Nc2ccccc2)nc1-c1ccc(Cl)cc1 | active
5 | C[C@@H]1CN([C@H](C)CO)C(=O)c2c(c3ccccc3n2C)-c2ccccc2CO[C@@H]1CN(C)Cc1ccc(Oc2ccccc2)cc1 | inactive
6 | C[C@@H]1CN([C@@H](C)CO)C(=O)Cc2cc(NC(=O)Nc3ccc(F)cc3)ccc2O[C@H]1CN(C)Cc1ccc(Cl)c(Cl)c1 | active
7 | C[C@@H]1CCCCO[C@H](CN(C)CC2CCCCC2)[C@H](C)CN([C@@H](C)CO)C(=O)c2cc(NS(=O)(=O)c3cccs3)ccc2O1 | active
8 | C[C@H](CO)N1C[C@H](C)[C@H](CN(C)Cc2ccccc2)OCc2ccccc2-c2c(n(C)c3ccccc23)C1=O | inactive
9 | COCC#Cc1cnc2c(c1)C(=O)N([C@H](C)CO)C[C@@H](C)[C@@H](CN(C)S(=O)(=O)c1cn(C)cn1)O2 | inactive
10 | C[C@@H]1CN([C@H](C)CO)C(=O)c2c(c3ccccc3n2C)-c2ccccc2CO[C@H]1CN(C)Cc1ccc(Cl)c(Cl)c1 | inactive
11 | C[C@@H]1CN([C@H](C)CO)C(=O)c2cc(NC(=O)Cc3ccccc3)ccc2O[C@@H](C)CCCCO[C@H]1CN(C)S(=O)(=O)c1cccs1 | inactive
12 | CNC[C@H]1OCCCC[C@@H](C)Oc2ccc(NS(=O)(=O)c3cn(C)cn3)cc2C(=O)N([C@@H](C)CO)C[C@H]1C | inactive
13 | C[C@H](CO)N1C[C@H](C)[C@@H](CN(C)S(=O)(=O)c2ccc(F)cc2)Oc2ccc(NC(=O)Cn3cnnn3)cc2C1=O | inactive
14 | C[C@@H]1CN([C@@H](C)CO)C(=O)c2cc(NC(=O)Cc3ccccc3)ccc2O[C@@H](C)CCCCO[C@@H]1CN(C)Cc1ccccc1 | inactive
15 | C[C@@H]1CCCCO[C@@H](CN(C)Cc2ccccc2)[C@H](C)CN([C@@H](C)CO)C(=O)c2cc(NS(=O)(=O)c3cccs3)ccc2O1 | inactive
16 | C=CCN1C(=O)[C@]2(O[C@H](CCn3cc([C@H](O)c4ccccc4)nn3)[C@@H]([Si](C)(C)c3ccc(OC)cc3)[C@@H]2C)c2cc(N3C(=O)c4cccc5cccc3c45)ccc21 | inactive
17 | C[C@@H]1CN([C@H](C)CO)C(=O)c2cccc(NC(=O)c3ccncc3)c2O[C@@H]1CN(C)Cc1ccc(-c2ccccc2)cc1 | inactive
18 | Cc1ccc(S(=O)(=O)N(C)C[C@@H]2OCCCC[C@H](C)Oc3ccc(NC(=O)CCC(F)(F)F)cc3C(=O)N([C@H](C)CO)C[C@H]2C)cc1 | inactive
19 | COc1ccc(NC(=O)Nc2ccc3c(c2)CC(=O)N([C@H](C)CO)C[C@H](C)[C@@H](CN(C)CC2CCCCC2)O3)cc1 | inactive
20 | C[C@@H]1CN([C@H](C)CO)C(=O)c2cccc(NC(=O)c3ccc(-c4nccs4)cc3)c2O[C@@H]1CN(C)Cc1ccc(C(=O)Nc2ccccc2N)cc1 | active

Row | SMILES | cytotoxicity call
21 | Cc1noc(C)c1NC(=O)N(C)C[C@H]1Oc2c(NC(=O)Nc3cccc4ccccc34)cccc2C(=O)N([C@@H](C)CO)C[C@@H]1C | inactive
22 | C[C@H](CO)N1C[C@H](C)[C@H](CN(C)Cc2ccc(-c3ccccc3)cc2)Oc2ccc(NC(=O)Cn3cnnn3)cc2C1=O | inactive
23 | CCCNC(=O)C[C@@H]1CC[C@H]2[C@@H](COC[C@@H](O)CN2S(=O)(=O)c2ccc(Oc3ccccc3)cc2)O1 | inactive
24 | C[C@H](CO)N1C[C@H](C)[C@H](CN(C)C(=O)C2CCCCC2)OCCCC[C@H](C)Oc2ccc(NC(=O)Nc3ccc(C(F)(F)F)cc3)cc2C1=O | inactive
25 | O=C(C[C@@H]1CC=CCCC(=O)OC[C@H](Cc2c[nH]c3ccccc23)NC1=O)N[C@H](CO)Cc1ccccc1 | inactive
26 | Cc1noc(C)c1S(=O)(=O)Nc1ccc2c(c1)CC(=O)N([C@@H](C)CO)C[C@@H](C)[C@H](CN(C)Cc1ccc(Oc3ccccc3)cc1)O2 | inactive
27 | O=C(C[C@@H]1C=C[C@H](NC(=O)c2cccc(F)c2)[C@@H](CO)O1)NCCN1CCCC1 | inactive
28 | C=CCNc1ncnc2c1cnn2C | inactive
29 | COc1ccc(CN(C)C[C@H]2OCCCC[C@@H](C)Oc3ccc(NC(=O)Nc4ccc(F)cc4)cc3C(=O)N([C@H](C)CO)C[C@@H]2C)cc1 | inactive
30 | O=C(C[C@@H]1CC[C@@H](NC(=O)CN2CCOCC2)[C@@H](CO)O1)NC1CCC1 | inactive
31 | C[C@@H]1CN([C@H](C)CO)C(=O)c2cc(C3=CCCC3)cnc2O[C@@H]1CN(C)S(=O)(=O)c1cn(C)cn1 | inactive
32 | C[C@H](CO)N1C[C@H](C)[C@@H](CN(C)C(=O)Nc2ccc(F)cc2)Oc2c(NC(=O)c3nc4ccccc4s3)cccc2C1=O | inactive
33 | C[C@H](CO)N1C[C@H](C)[C@@H](CN(C)Cc2ccc(-c3ccccc3)cc2)Oc2c(NC(=O)C3CC3)cccc2C1=O | inactive
34 | Cc1cc(C)c2c(c1)[C@@H](N(Cc1cc(C(F)(F)F)cc(C(F)(F)F)c1)c1nnn(C)n1)CCCN2C[C@H]1CC[C@H](C(=O)O)CC1 | active
35 | c1ccc(CCNc2ccnc3cc4ccccc4cc23)cc1 | active
36 | CC1(C(=O)O)CCC2(C)CCC3(C)C(=CC(=O)C4C5(C)CCC(O)C(C)(C)C5CCC43C)C2C1 (configuration not stated) | inactive
37 | COc1ccc(NC(=O)Nc2ccc3c(c2)C(=O)N([C@H](C)CO)C[C@@H](C)[C@H](CN(C)Cc2ccccc2)OCCCC[C@H](C)O3)cc1 | active
38 | COc1ccc(COC[C@@]23Oc4ccccc4[C@@H](NC(=S)N2C)[C@H]3CO[Si](C)(C)C(C)(C)C)cc1 | active
39 | Cc1ccc(N2C(=O)C(=O)NC2=S)cc1 | inactive
